# Measurements: the supplement of paper PMC13172266
# Counter-ions that a name gives are not always drawn.
# Tested on: U2932 TK216-resistant clone 3
# Experiment: cell proliferation relative to vehicle (% of vehicle); higher = less growth inhibition
# Conditions: 50 nM; 72 h
# Summary of the method: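 Parental U2932 cells (ABC-DLBCL) and two clones made resistant to an ETS-targeting agent by almost a year of repeated exposure were treated for 72 h with 348 targeted inhibitors at 500 nM or 50 nM. MTT was then applied for 4 h, the reaction was stopped with 25% SDS, and absorbance was measured on a Cytation 3. Values express proliferation as percent of proliferating cells compared with DMSO vehicle.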
row,Compound,cell proliferation
1,O=C(O)C1(C(=O)O)CCC1.[NH2-].[NH2-].[Pt+2] [Carboplatin],90.2
2,C[C@]1(O)C[C@@H](c2nc(-c3ccc4ccc(-c5ccccc5)nc4c3)c3c(N)nccn32)C1 [OSI-906 (Linsitinib)],95.7
3,O=C(O)c1ccc(-c2c[nH]c3ncc(-c4ccccc4)cc23)cc1C1CCCC1,97.4
4,CN(C)CC[C@H](CSc1ccccc1)Nc1ccc(S(=O)(=O)NC(=O)c2ccc(N3CCN(Cc4ccccc4-c4ccc(Cl)cc4)CC3)cc2)cc1[N+](=O)[O-],96.6
5,O=C(O)c1ccc(Nc2ncc3c(n2)-c2ccc(Cl)cc2C(c2c(F)cccc2F)=NC3)cc1,112
6,CNC(=O)c1cccc(-c2ccc3c(N4CCOC[C@@H]4C)nc(N4CCOC[C@@H]4C)nc3n2)c1,93.8
7,C[C@]12CCC(=O)C=C1CC[C@@H]1[C@@H]2[C@@H](O)C[C@@]2(C)[C@H]1CC[C@]2(O)C(=O)CO [Hydrocortisone],97.8
8,Cc1cnc(-c2cnc(NCCNc3ccc(C#N)cn3)nc2-c2ccc(Cl)cc2Cl)[nH]1,107
9,CCOC(=O)C1=C(N)Oc2ccc(Br)cc2C1C(C#N)C(=O)OCC (centres undefined),109
10,CN(NC(=O)CC(=O)NN(C)C(=S)c1ccccc1)C(=S)c1ccccc1 [Elesclomol (STA-4783)],-0.901
11,CCc1ccc(/C=C2/SC(=S)NC2=O)cc1,102
12,"O=c1[nH]cc(F)c(=O)[nH]1 [Fluorouracil (5-Fluoracil, 5-FU)]",103
13,C[C@@H](N)[C@H]1CC[C@H](C(=O)Nc2ccncc2)CC1,100
14,CN(C)Cc1c(C(=O)NCCOc2ccc(C(=O)NO)cc2)oc2ccccc12,91.6
15,C[C@@H](Oc1cc(-n2cnc3ccc(CN4CCN(C)CC4)cc32)sc1C(N)=O)c1ccccc1C(F)(F)F,5.99
16,COc1ccc2c(Oc3ccc(NC(=O)c4c(C)n(CC(C)(C)O)n(-c5ccccc5)c4=O)nc3)ccnc2c1,95.4
17,COc1cc(CCc2cc(NC(=O)c3ccc(N4CC(C)NC(C)C4)cc3)n[nH]2)cc(OC)c1 (centres undefined),103
18,CO[C@H]1/C=C\C=C(/C)C(=O)NC2=CC(=O)C(NCCN(C)C)=C(C[C@@H](C)C[C@H](OC)[C@H](O)[C@@H](C)/C=C(\C)[C@@H]1OC(N)=O)C2=O [17-DMAG (Alvespimycin) HCl],42.3
19,Cc1c(NC(=O)OC[C@@H]2COCCN2)cn2ncnc(Nc3ccc4c(cnn4Cc4cccc(F)c4)c3)c12,98.1
20,C[C@@H]1CN(CC(=O)Nc2ccc3c(c2)Cc2cccc(-c4cc(=O)cc(N5CCOCC5)o4)c2S3)C[C@H](C)O1,103

row,Compound,cell proliferation
1,Oc1ccc(Nc2nc(-c3ccc(Cl)cc3)cs2)cc1,111
2,C=CCn1c(=O)c2cnc(Nc3ccc(N4CCN(C)CC4)cc3)nc2n1-c1cccc(C(C)(C)O)n1,99.7
3,C=C1/C(=C\C=C2/CCC[C@]3(C)[C@@H]([C@H](C)/C=C/[C@H](C)C(C)C)CC[C@@H]23)C[C@@H](O)C[C@@H]1O [Doxercalciferol],101
4,Cn1nnc2c(C(N)=O)ncn2c1=O [Temozolomide],107
5,Nc1nc(N)c2nc(-c3cccc(O)c3)c(-c3cccc(O)c3)nc2n1,110
6,COc1cc2c(Oc3ccc4[nH]c(C)cc4c3F)ncnc2cc1OCCCN1CCCC1 [Cediranib (AZD2171)],99.8
7,Cc1[nH]c(/C=C2\C(=O)Nc3ccc(S(=O)(=O)Cc4c(Cl)cccc4Cl)cc32)c(C)c1C(=O)N1CCC[C@@H]1CN1CCCC1,103
8,C[C@@H]1CC(=O)c2c(ccc3c2C(=O)c2cccc(O)c2C3=O)C1,104
9,COC(=O)c1ccc([C@H]2c3[nH]c4ccccc4c3C[C@H](C(=O)OC)N2C(=O)CCl)cc1,84
10,COc1cc(Nc2c(C#N)cnc3cc(OCCCN4CCN(C)CC4)c(OC)cc23)c(Cl)cc1Cl [Bosutinib (SKI-606)],103
11,CN(C)c1nc(N(C)C)nc(N(C)C)n1 [Altretamine],106
12,COc1ccccc1OCC(O)CN1CCN(CC(=O)Nc2c(C)cccc2C)CC1 (centres undefined) [Ranolazine],95
13,O=c1c(O)c(-c2ccc(O)c(O)c2)oc2cc(O)cc(O)c12 [Quercetin],108
14,Cc1csc(-c2nnc(Nc3ccc(Oc4ncccc4-c4ccnc(N)n4)cc3)c3ccccc23)c1,80.5
15,CCCCc1nc2cc(/C=C/C(=O)NO)ccc2n1CCN(CC)CC [Pracinostat (SB939)],89.2
16,COc1ccc(C2=N[C@@H](c3ccc(Cl)cc3)[C@@H](c3ccc(Cl)cc3)N2C(=O)N2CCNC(=O)C2)c(OC(C)C)c1 [Nutlin-3],109
17,O=c1sn(-c2cccc3ccccc23)c(=O)n1Cc1ccccc1 [Tideglusib],103
18,CCc1cncnc1N1CCN(Cc2nc3ccc(C(F)(F)F)cc3[nH]2)CC1,96
19,CN[C@@H](C)C(=O)N[C@H](C(=O)N1CCC[C@H]1C(=O)Nc1snnc1-c1ccccc1)C1CCCCC1,97.2
